Experimental data published in PubChem BioAssay AID588773 (The Scripps Research Institute Molecular Screening Center, 2011).
A number with no mark means an inactive call.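 The calls were made as follows: active = inhibition of plasma PAF acetylhydrolase at a set limit or more at 0.1 µM, with tenfold selectivity over all off-targets; inactive = inhibition below the limit or weaker selectivity.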

Test: competitive ABPP of pPAFAH versus proteome off-targets – biochemical, gel-based, FP-Rh fluorescence, mouse, HTS hit compounds, selectivity assay for pPAFAH inhibitor project, late-stage follow-up (AID 588773)
Settings: MW 30 kDa protein, at 10 µM, hits give high values

Compound	inhibition
CN(C)C(=O)Oc1noc2cc(Cl)ccc12	14%
O=C(Oc1ccc([N+](=O)[O-])cc1)N1CCC(N2CCCCC2)CC1	27%
